Screens (PubChem BioAssay)
Most compounds without a hit are left out; they make up all but 6.9% or so of the library.
KB-3-1 tox: KB-3-1 parental cell cytotoxicity; 400,000 compounds, 1.4% hits; Potency, µM (doses to about 46.1 µM), hits mostly cytotoxic; KB-3-1 viability, CellTiter-Glo ATP luminescence, 72 h; note: nearly all actives have a fitted effect of over 60% in size
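Cytotoxicity measured as CellTiter-Glo luminescence after 72 h at 37 C. Compound titrations were pinned onto drug-naive KB-3-1 parental adenocarcinoma cells grown in DMEM with 10% FBS, and normalized data fitted to concentration-response curves.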
ASM inhibitor: inhibitors of human secretory acid sphingomyelinase; P17405; placental ASM, HMU-PC fluorogenic substrate, 60 min; Potency, µM (top dose mostly 57.5 µM), most hits filed as inhibitors; 340,000 compounds, 0.006% hits
Target sequence (P17405 47-631 limits assumed): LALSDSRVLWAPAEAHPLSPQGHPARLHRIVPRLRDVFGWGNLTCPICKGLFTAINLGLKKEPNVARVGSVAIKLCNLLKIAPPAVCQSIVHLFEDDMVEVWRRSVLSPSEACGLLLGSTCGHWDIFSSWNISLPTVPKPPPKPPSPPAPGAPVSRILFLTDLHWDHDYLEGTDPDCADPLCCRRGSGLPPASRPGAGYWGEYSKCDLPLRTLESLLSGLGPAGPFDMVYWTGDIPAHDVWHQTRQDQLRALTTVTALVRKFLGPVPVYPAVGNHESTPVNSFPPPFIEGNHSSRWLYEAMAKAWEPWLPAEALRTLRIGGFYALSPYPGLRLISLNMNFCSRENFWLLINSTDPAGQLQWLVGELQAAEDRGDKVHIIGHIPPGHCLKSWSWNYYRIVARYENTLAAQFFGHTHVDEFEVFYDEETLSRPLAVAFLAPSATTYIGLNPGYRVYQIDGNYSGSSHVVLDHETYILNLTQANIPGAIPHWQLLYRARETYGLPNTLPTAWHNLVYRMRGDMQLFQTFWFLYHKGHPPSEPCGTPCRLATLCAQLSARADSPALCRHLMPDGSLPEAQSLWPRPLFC
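Fluorescence read-out (Ex 386 nm, Em 447 nm) after stopping the reaction at pH 10. Enzyme: ASM from human placenta; substrate HMU-PC0, 9 uM final; 60 min, 37 °C. Compound preincubation 10 min, ambient temperature.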
SW480 rerep: induces DNA re-replication in SW480 colon adenocarcinoma cells. Potency, µM (top dose mostly 46.1 µM), hits mostly activators. SW480 DNA re-replication, Hoechst DNA content imaging, 48 h. AID 624297. 340,000 compounds, 1.8% hits; note: nearly all actives have a fitted effect of over 55% in size
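SW480 cells exposed to compounds for 48 hr at 37 C, 5% CO2, then Hoechst-stained 40 min. Nuclear DNA content imaged by fluorescence scanning (405 nm excitation, 500-530 nm emission); re-replication scored as increased high-intensity nuclei.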
Giardia killer: Giardia lamblia killing. Giardia lamblia trophozoite viability. activity change, % at 7.66 µM, hits read low. 340,000 compounds, 0.15% hits. AID 540267; in the data active = activity change below about -80%; inconclusive = between about -30% and that limit;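 note: parasites exposed to compound for two days anaerobically before the ATP read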
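Compounds were tested on trophozoites seeded at 100 cells/well and held 48 hrs at 37 deg C anaerobically. An ATP-based luminescent kit measured the remaining live cells.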
KB-V1 cytotox: kills drug-selected multidrug resistant KB-V1 cells. KB-V1 MDR cells viability, CellTiter-Glo, 72 h. Potency, µM (titrated, usually from 46.1 µM), usual class: cytotoxic. 400,000 compounds, 3.4% hits. AID 1347076; note: nearly all actives have a fitted effect of over 60% in size
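KB-V1 cells (P-gp-expressing MDR subline of KB-3-1) in phenol-red-free DMEM with 10% FBS were exposed to library compounds over a concentration series for 72 h at 37 degrees C. Viability read by CellTiter-Glo luminescence; concentration-effect curves fitted after normalization.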
MCF10A rerep: inducers of DNA re-replication in MCF 10A breast cells. MCF 10A DNA re-replication, Hoechst nuclear intensity, 48 h. Potency, µM (highest dose often 46.1 µM), most hits filed as activators. 350,000 compounds, 2.9% hits. AID 624296; note: nearly all actives have a fitted effect of over 50% in size
Large screens that a line does not name were inactive. Unless noted, calls come from the whole dose curve; as a rule, active = well fitted curve in the direction sought with a large enough effect; inconclusive = small, poorly fitted or top-dose-only effect, or another doubt; inactive = no such curve, though single readings can be large; an effect the other way counts as inactive or inconclusive.

CC(C)OC(=O)c1sc2nc(-c3ccccc3)ccc2c1N	SW480 rerep 5.8µM, MCF10A rerep inconclusive
CCCCCCC(=O)N1C/C=C\C(c2ccc(OC)cc2)N(Cc2ccc(F)cc2)C(=O)C1Cc1ccccc1 (centres undefined)	none (no result: KB-3-1 tox, ASM inhibitor, SW480 rerep, KB-V1 cytotox, MCF10A rerep)
O=C(Nc1ccc2nc(-c3cccs3)c(-c3cccs3)nc2c1)N1CCCC1	none (no result: ASM inhibitor, SW480 rerep, MCF10A rerep)
Cc1cc2ccccc2c[n+]1C1CCCCC1	KB-3-1 tox 4.6µM (no result: ASM inhibitor, SW480 rerep, Giardia killer, MCF10A rerep)
Cc1ccc(S(=O)(=O)N(C)C)cc1NC(=O)CN1C(=O)NC2(CCCCCCC2)C1=O	none
CCc1ccc(N2CC(C(=O)OCC(=O)NNC(=O)c3ccccc3)CC2=O)cc1 (centres undefined)	none (no result: ASM inhibitor)
Cc1ccc2[nH]c3c(=O)n(CC(=O)N(C)c4cc(Cl)ccc4C)ncc3c2c1	none (no result: ASM inhibitor, SW480 rerep, Giardia killer, MCF10A rerep)
Cc1ccc(NC(=O)Cn2cc(S(=O)(=O)c3ccccc3)c(=O)c3cc4c(cc32)OCO4)cc1	KB-V1 cytotox inconclusive (no result: ASM inhibitor, SW480 rerep, Giardia killer, MCF10A rerep)
Cc1ccc(Oc2nc(CN3CCOCC3)nc3sc4c(c23)CCC(C)C4)cc1C (centres undefined)	KB-3-1 tox inconclusive, KB-V1 cytotox 14.6µM, MCF10A rerep inconclusive
O=c1cc(NS(=O)(=O)c2ccccc2)nc(SCc2ccc(Cl)cc2)[nH]1	KB-V1 cytotox 16µM, MCF10A rerep inconclusive
Cc1cccc(-n2cc(CNCCc3nc(C)cc(C)n3)c(-c3cccc(F)c3)n2)c1	SW480 rerep 23µM, MCF10A rerep 4.1µM
Cc1noc(C(=O)Nc2ccc3c(c2)OCO3)c1Cl	none
Cc1ccc(NC(=S)NNC(=O)c2nnn(-c3ccccc3)c2C)cc1	KB-V1 cytotox 20.6µM
O=C(NC(c1ccccc1)c1c(O)ccc2ccccc12)c1ccccc1Cl (centres undefined)	KB-3-1 tox inconclusive, SW480 rerep inconclusive, KB-V1 cytotox 21µM, MCF10A rerep 23µM
CCOC(=O)c1c(NC(=O)CSc2cn(CCNC(=O)c3ccccc3F)c3ccccc23)sc2c1CCCC2	none (no result: ASM inhibitor, SW480 rerep, Giardia killer, MCF10A rerep)
COc1ccc(C2c3ccc4ccccc4c3Oc3ncn(CCCO)c(=N)c32)cc1OC (centres undefined)	KB-3-1 tox inconclusive, SW480 rerep 18.4µM, KB-V1 cytotox inconclusive, MCF10A rerep 18.4µM
CC(NC(=O)CSc1nnc(COc2ccccc2)o1)c1ccccc1 (centres undefined)	none
CCOC(=O)C1(C)C=C(Nc2cccc(C)c2)C(=O)N1c1ccccc1 (centres undefined)	none (no result: ASM inhibitor, SW480 rerep, Giardia killer, MCF10A rerep)
Cc1cc(C)cc(NC(=O)CCS(=O)(=O)c2ccc3c(c2)oc(=O)n3C)c1	none (no result: ASM inhibitor, SW480 rerep, Giardia killer, MCF10A rerep)
CC(C)(C)C(=O)Cn1c(=N)n(Cc2ccccc2Cl)c2ccccc21	KB-3-1 tox inconclusive, SW480 rerep inconclusive
COCCN(Cc1cc2cc(C)cc(C)c2nc1Cl)C(=O)Nc1ccccc1	KB-3-1 tox inconclusive, SW480 rerep inconclusive, KB-V1 cytotox 5.8µM
COc1ccc(-c2nnc(SCC(=O)NCCc3ccc(OC)c(OC)c3)nc2-c2ccc(OC)cc2)cc1	none (no result: ASM inhibitor, SW480 rerep, Giardia killer, MCF10A rerep)
Cc1ccc(S(=O)(=O)N2CCCN(S(=O)(=O)c3ccc(C(F)(F)F)cc3)CC2)cc1	KB-V1 cytotox inconclusive, MCF10A rerep 7.3µM
O=C(CSc1ncnc2c1oc1ccccc12)Nc1ccc2c(c1)OCCO2	KB-V1 cytotox 16.4µM
COC(/C=C/Nc1ccc(OC)cc1)=C(C#N)C#N	none
c1csc(-c2nc3c4ccccc4c4ccccc4c3[nH]2)c1	KB-3-1 tox inconclusive, KB-V1 cytotox inconclusive, MCF10A rerep inconclusive
CCN(CC)c1ccc(-c2n[nH]c(=S)n2-c2ccccc2)cc1	KB-3-1 tox 13µM, SW480 rerep inconclusive, KB-V1 cytotox 23.1µM, MCF10A rerep inconclusive
Cc1cc(C)cc(NC(=O)N2CCC(C(N)=O)(N3CCCCC3)CC2)c1	none (no result: ASM inhibitor, SW480 rerep, Giardia killer, MCF10A rerep)
Cc1ccc(CNC(=O)c2cc(-c3ccccc3)nn2CC2CC(c3cccc([N+](=O)[O-])c3)=NO2)cc1 (centres undefined)	none
O=C1c2ccccc2C(=O)N1CCc1csc(-c2cccc(F)c2)n1	KB-V1 cytotox 16µM, MCF10A rerep inconclusive
Cc1cc(N2CCC(C)CC2)nc(NCc2ccccc2)n1	KB-3-1 tox 13µM, SW480 rerep 0.517µM
O=C(CN1CCN(Cc2ccccc2Cl)CC1)N=Nc1c(O)[nH]c2ccccc12	KB-V1 cytotox 14.6µM
O=C(NCCCN1CCCCC1)c1ccc2c(c1)sc1nc(-c3ccc(F)cc3)cn12	KB-V1 cytotox 16µM (no result: ASM inhibitor, SW480 rerep, Giardia killer, MCF10A rerep)
COc1cccc(CNC(=O)c2cc(Sc3cccc(Cl)c3)nc3ccccc23)c1	none (no result: ASM inhibitor, SW480 rerep, Giardia killer, MCF10A rerep)
Cc1ccnc2ccc([N+](=O)[O-])cc12	KB-V1 cytotox inconclusive (no result: ASM inhibitor, SW480 rerep, Giardia killer, MCF10A rerep)
COc1ccccc1/C=C1/SC(=S)N(CCC(=O)Nc2cccnc2)C1=O	none
Cc1ccccc1CN(c1ccc(C(=O)NCCC2=CCCCC2)cc1)S(C)(=O)=O	KB-3-1 tox inconclusive, KB-V1 cytotox 13µM
CCOc1ccc(OCC)c(NC(=O)C2CCCN(C(=O)c3ccc(Cl)cc3)C2)c1 (centres undefined)	KB-V1 cytotox 7.31µM
